# HPGD inh: inhibitors of human 15-hydroxyprostaglandin dehydrogenase (HPGD); purified HPGD, NADH fluorescence kinetic, PGE2 substrate; AID 894; 4.3% of 150,000 active; Potency, µM, for the others: top-dose activity change, negative = inhibition, most hits filed as inhibitors; P15428; also: potency is read from the fitted curve at half-maximal effect
#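 NADH formation kinetics: reaction with 30 uM PGE2 and 1 mM NAD+ (final), 20 nM enzyme, Tris-HCl pH 8 with Tween 20, after 15 min compound preincubation at room temperature. Fluorescence change, last versus first of five reads.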
# ALDH1A1 inh: ALDH1A1 (human) enzyme inhibition; P00352; Purified ALDH1A1, NADH fluorescence, propionaldehyde substrate; Potency, µM (highest dose often 75.3 µM), without a hit: at the top dose activity, negative = inhibition, most hits filed as inhibitors; 7.3% of 220,000 active; AID 1030;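 also: potency is read from the fitted curve at half-maximal effect; plate controls were no enzyme wells and a reference inhibitor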
# Target sequence (P00352 whole entry, looked up): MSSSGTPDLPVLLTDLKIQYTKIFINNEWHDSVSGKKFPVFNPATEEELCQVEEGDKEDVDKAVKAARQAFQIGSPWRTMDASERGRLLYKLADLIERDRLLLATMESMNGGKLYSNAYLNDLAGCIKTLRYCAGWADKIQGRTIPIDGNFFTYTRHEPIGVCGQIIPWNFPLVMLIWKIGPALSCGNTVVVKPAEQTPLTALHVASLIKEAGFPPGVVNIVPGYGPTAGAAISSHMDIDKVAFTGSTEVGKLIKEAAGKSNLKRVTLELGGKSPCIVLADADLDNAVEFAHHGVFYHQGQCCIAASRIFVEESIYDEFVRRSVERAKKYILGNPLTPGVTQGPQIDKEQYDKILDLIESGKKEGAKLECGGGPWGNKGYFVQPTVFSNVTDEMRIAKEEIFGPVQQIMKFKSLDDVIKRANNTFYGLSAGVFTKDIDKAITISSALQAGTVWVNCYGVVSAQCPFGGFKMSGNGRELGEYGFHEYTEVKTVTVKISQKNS
# PNC assembly inh: inhibitors of perinucleolar compartment assembly; PC3M PTB-GFP, PNC prevalence imaging, 16 h; active compounds read low; AID 2417; 3.1% of 140,000 active; activity change (PNC), negative = inhibition, % at 10 µM;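 active = readout at or below -70, meaning at least 70% loss of cells showing the perinucleolar compartment, a nuclear body marking cancer cells; inconclusive = readout between -30 and a set limit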;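 also: plate controls were DMSO wells for no effect and camptothecin positive control wells for full effect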
#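 PC3M cells stably expressing PTB-GFP, 750–1000 cells/well, treated 16 h at 37 °C with compound (23 nl of library stock), in duplicate. After paraformaldehyde fixation and Hoechst stain, imaged at 20x; PNC prevalence scored by image analysis.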
# 12-hLO inh: inhibitors of human 12-lipoxygenase (ALOX12); purified 12-hLO, xylenol orange hydroperoxide absorbance; 0.12% of 150,000 active; AID 1452; Potency, µM (highest dose often 57.1 µM), inactives show top-dose activity change, negative = inhibition, hits mostly inhibitors; P18054; active = well fitted inhibition curve with a large enough effect; inconclusive = small, poorly fitted or top-dose-only effect; also: potency is read from the fitted curve at half-maximal effect; nearly all actives have a fitted effect of over 55% in size
#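 150 nM 12hLO, 25 mM Hepes pH 7.0 + 0.01% Triton X-100; cpd preinc 15 min RT; 40 uM arachidonic acid, 30 min RT; Fe-XO 30 min; A573/A405 ratio as read-out.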
# LMNA splice mod: changes lamin A minigene splicing in HeLa cells; 0.01% of 200,000 active; Potency, µM (series often up to 46.1 µM), for inactives: at the top dose ratio change, negative = inhibition, actives largely listed as inhibitors; HeLa LMNA splicing GFP/RFP minigene ratio, 48 h; active = well fitted inhibition curve with a large enough effect in the signal ratio, with a control signal flat, not every such curve was filed as active; inconclusive = small, poorly fitted or top-dose-only effect, or effect the other way, or a change in a side signal; the % refers to the signal ratio; also: potency is read from the fitted curve at half-maximal effect
#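 S3 HeLa stable clones carrying a lamin A-EGFP splicing minigene plus DsRed2 were seeded at 600 cells/well in Opti-MEM with 2% FBS, pin-dosed and incubated 48 h at 37°C. Acumen cytometry (488 nm) gave the GFP/RFP total-intensity ratio.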
# The depositor's hits bear a star; ? = inconclusive; . = no result shown; [ ] = another dose, or the depositor's remark. Most compounds without a hit are left out; they make up all but 10% or so of the library. Unless noted, calls follow the shape of the dose curve; as a rule, active = well fitted inhibition curve with a large enough effect (not every such curve was filed as active); inconclusive = small, poorly fitted or top-dose-only effect, or another doubt; inactive = no such curve, though single readings can be large or run the other way. Unless noted, % is scaled to controls: 0 for no effect and ±100 for the full control effect.
SMILES,HPGD inh,ALDH1A1 inh,PNC assembly inh,12-hLO inh,LMNA splice mod
COc1cc2c(cc1OC)C(COc1ccccc1OC)N(C(=O)c1ccc(S(=O)(=O)N3CCCC3)cc1)CC2 (configuration not stated),.,.,.,.,12%[46 µM]
COc1ccccc1CNc1cc(-c2ccccc2C(F)(F)F)ncn1,.,2%,.,.,?
C=CCN=C1SCC(=O)N1S(=O)(=O)c1ccc(C)cc1,-11%,?,60,-5%,8%
OCCC1CN(Cc2ccc3nonc3c2)CCN1Cc1ccsc1 (configuration not stated),.,19µM*,.,.,.
CCCCn1c(SCC(=O)NCc2ccco2)nc2cc(S(N)(=O)=O)ccc21,?,14µM*,27,-9%,1%
C/C(N)=C(/C#N)C(=O)COC(=O)c1ccc(C)c(S(=O)(=O)N2CCCCC2)c1,13µM*,?,-18,-7%,20%
Cn1c(Cn2nnc3ccccc32)nnc1SCC(=O)N1CCc2ccccc21,-9%,28µM*,?,2%,6%
N#C/C(=N\Nc1ccc(S(=O)(=O)N2CCOCC2)cc1)C(N)=S,.,3.2µM*,.,.,?
CCOC(=O)/C=C/C(=O)OCC(=O)Nc1ccc(OC)c(Cl)c1,-12%,?,38,-3%,-9%
O=C(Cn1nnc(-c2ccc(OCc3ccccc3F)cc2)n1)N1CCOCC1,7%,-5%,-102*,6%,-3%
NNC(=O)c1cc2sccc2s1,.,2.5µM*,.,.,.
Cc1sc2ncnc(NCc3ccccc3)c2c1C,-17%,1%,29,5%,17%
c1ccc(-c2nc(-c3cccc4ccccc34)c(NC3CCCCC3)o2)cc1,-18%,1%,.,5%,.
O=C(CCN1Cc2ccccc2C1)c1ccc2c(c1)OCCO2,-12%,1.3µM*,0,-6%,?
FC(F)Oc1ccc(NC(=S)NCc2ccccc2)cc1Cl,14µM*,?,-1,?,?
C=CCOc1cccc(C2C(C(=O)c3ccco3)=C(O)C(=O)N2CCN(CC)CC)c1 (configuration not stated),-9%,-6%,-134*,5%,-2%
COc1cc(C=O)c([N+](=O)[O-])cc1OC,-20%,11µM*,.,-9%,.
CCN1CCN(C(=O)NC(C(=O)NC2C(=O)N3C2SC(C)(C)C3C(=O)O)c2ccccc2)C(=O)C1=O (configuration not stated),-7%,1%,.,-4%,.
Cn1nnnc1SCC(=O)Nc1ccccc1[N+](=O)[O-],-12%,?,-23,-3%,-1%
O=[N+]([O-])c1cnc(Sc2ccncn2)s1,.,3.2µM*,.,.,.
CCOC(=O)c1ccc(NC(=O)CSc2nnc(CNc3ccc(C)cc3)n2C)cc1,-12%,1%,-100*,-6%,-7%
O=C(Nc1ccccc1F)C(Cc1ccccc1)N1Cc2ccccc2C1=O (configuration not stated),.,.,.,.,14%[46 µM]
CCNc1c([N+](=O)[O-])c(=O)oc2ccccc12,.,18µM*,.,.,20%[46 µM]
C(=N\Nc1ccccc1)/c1ccc(N2CCOCC2)cc1,14µM*,6.3µM*,64,?,9%
CC(=O)n1cc([C@H]2C=C(C(=O)N3CCN(Cc4ccccc4)CC3)O[C@@H](OCCCCO)C2)c2ccccc21,.,28µM*,.,.,.
SMILES,HPGD inh,ALDH1A1 inh,PNC assembly inh,12-hLO inh,LMNA splice mod
CC(=O)NNC(=O)c1cc2sccc2s1,.,8%,.,.,.
C=CCN1C(=O)/C(=C\c2cc(Br)c(OCc3ccccn3)c(OC)c2)SC1=S,.,0.28µM*,.,.,-7%[46 µM]
O=C(NCc1ccc2c(c1)OCO2)C1COc2ccccc2O1 (configuration not stated),4.5µM*,0%,-2,-4%,-8%
O=C(NCC1CCCO1)c1ccc(C(=O)NCC2CCCO2)cc1 (configuration not stated),-10%,0%,13,1%,-12%
COc1ccc(S(=O)(=O)NCCC(=O)NCc2cccs2)cc1,-3%,-3%,17,1%,1%
Cc1ccc(C)n1-c1c(C(=O)NN)cnn1-c1ccccc1,.,3.2µM*,.,.,2%[46 µM]
O=C(O)/C=C\C(=O)Nc1cccc2c1-c1ccccc1C2=O,-18%,1%[13.5 µM],.,-1%[11.4 µM],.
COC(=O)c1ccccc1SC1CC(=O)N(c2ccccc2)C1=O (configuration not stated),14µM*,?,?,6%,4%
N#Cc1cccc(-c2cc(NCc3ccccc3)ncn2)c1,.,?,.,.,-8%
CCCC(=O)N(C)c1nnc(-c2ccc(OC)cc2)s1,-17%,28µM*,-8,-1%,-4%
Cc1ccc(CSCc2ccc(C(=O)NC3CCCC3)o2)cc1,.,22µM*,.,.,.
Brc1ccc(-c2csc(N/N=C/c3ccco3)n2)cc1,.,10%,.,.,-2%[46 µM]
CCC(Oc1ccccc1)C(=O)N1CCN(c2ccccn2)CC1 (configuration not stated),-17%,-1%,-132*,-7%,8%
Cc1sc2ncn(-n3c(C)ccc3C)c(=O)c2c1C,-8%,-8%,32,-10%,24%
COc1cccc(C(=O)N2CCN(Cc3ccccc3C(F)(F)F)CC2)c1,2%,?,6,-24%,?
COc1cccc2sc(Nc3nc(-c4ccncc4)cs3)nc12,.,1%,.,.,19%[46 µM]
O=c1[nH]c2cc3c(cc2cc1CN(Cc1ccccc1)Cc1nnnn1Cc1ccco1)OCCO3,?,?,22,-13%,?
COc1ccc(C(c2sc3nc(C)nn3c2O)N2CCc3ccccc3C2)cc1 (configuration not stated),22µM*,?,21,-8%,-3%
OCCN1CCN(C(c2ccccc2Cl)c2sc3nc(-c4ccco4)nn3c2O)CC1 (configuration not stated),.,.,.,.,9%[46 µM]
CCN(CC)C(=O)Cn1c(=O)n(-c2ccc(OC)cc2OC)c(=O)c2c(C)c(C(=O)N(CC)CC)sc21,.,.,.,.,6%[46 µM]
